Results filed as inconclusive are left out. Activity calls are given as the source filed them. Unless noted, the call rests on the fitted dose curve; in most records, active means well fitted curve in the direction sought with a large enough effect in the repeat runs; inconclusive means weak or mixed curves; inactive means no such curve, though single readings can be large; an effect the other way counts as inactive or inconclusive.
What was measured:
[1] = qHTS assay to identify small molecule antagonists of the estrogen related receptor (ERR) signaling pathway from Tox21 library - cell viability counter screen (AID 1224834); further: nearly all actives have a fitted effect of over 30% in size; further: potency means the concentration at half of the fitted maximal effect
Summary of the method: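 ERR reporter cells were plated 6 h before compound addition, then exposed to test compounds in DMSO for 17.5 h at 37 C. Viability was read as CellTiter-Fluor fluorescence after a 30-minute incubation at 37 C.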

[2] = molecular target: Luciferin 4-monooxygenase (Photinus pyralis) (UniProt P08659); test: qHTS assay to identify small molecule inhibitors of firefly luciferase (AID 1224835); further: nearly all actives have a fitted effect of over 25% in size; further: potency means the concentration at half of the fitted maximal effect
Chain of Luciferin 4-monooxygenase (Photinus pyralis) (P08659 whole entry, looked up): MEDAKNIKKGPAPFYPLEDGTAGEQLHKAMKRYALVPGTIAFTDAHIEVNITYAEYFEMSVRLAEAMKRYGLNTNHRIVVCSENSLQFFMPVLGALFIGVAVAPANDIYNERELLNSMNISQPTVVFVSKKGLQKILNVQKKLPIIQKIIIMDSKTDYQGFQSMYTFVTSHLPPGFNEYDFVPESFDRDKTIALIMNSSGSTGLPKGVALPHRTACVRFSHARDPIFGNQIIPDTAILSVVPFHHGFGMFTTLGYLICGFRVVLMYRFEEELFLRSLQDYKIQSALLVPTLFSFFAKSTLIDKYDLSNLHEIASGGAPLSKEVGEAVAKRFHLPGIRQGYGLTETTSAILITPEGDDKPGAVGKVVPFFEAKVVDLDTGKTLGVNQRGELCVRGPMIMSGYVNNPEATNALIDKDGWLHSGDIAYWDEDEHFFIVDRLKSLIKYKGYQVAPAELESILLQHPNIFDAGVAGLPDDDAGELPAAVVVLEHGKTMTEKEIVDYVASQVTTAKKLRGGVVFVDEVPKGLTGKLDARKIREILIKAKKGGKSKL
Summary of the method: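 Biochemical qHTS: compounds run as interplate titrations against purified firefly enzyme, with D-luciferin and ATP each at its KM concentration. Light output recorded by CCD imaging.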

[3] = qHTS assay to identify small molecule agonists of the constitutive androstane receptor (CAR) signaling pathway - cell viability counter screen (AID 1224836); further: series mostly up to about 92 µM; nearly all actives have a fitted effect of over 45% in size
Summary of the method: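 HepG2-CYP2B6-hCAR, 2500 cells/well, 4 h pre-incubation; cpd 15 conc + PK11195 0.75 uM final; 23 h, 37 C/5% CO2; CellTiter-Fluor, fluorescence.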

[4] = qHTS assay to identify small molecule antagonists of the constitutive androstane receptor (CAR) signaling pathway - cell viability counter screen (AID 1224837); further: series mostly up to about 92 µM; nearly all actives have a fitted effect of over 45% in size
Summary of the method: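 HepG2 cells stably expressing hCAR and a CYP2B6-2.2kb reporter were plated and pre-incubated 4 hr at 37 C/5% CO2, then given compounds at 15 concentrations plus 50 nM CITCO (final). After 23 hr, viability was read by CellTiter-Fluor fluorescence.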

[5] = qHTS assay to identify small molecule antagonists of the estrogen related receptor signaling pathway with the pleiotropic PPARgamma coactivator (PGC) from Tox21 10K library - cell viability counter screen (AID 1224840; active means well fitted cell-killing curve with a large enough effect in the repeat runs, not every such curve was filed as active; further: nearly all actives have a fitted effect of over 40% in size)
Summary of the method: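 PGC/ERR cells were seeded at 2,000 cells/well and left 6 hours at 37 C/5% CO2 before pin-tool addition of compounds in DMSO. After 17.5 hours at 37 C, CellTiter-Fluor was added and fluorescence read 30 minutes later.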

[6] = qHTS assay to identify small molecule agonists of the hypoxia (HIF-1) signaling pathway - cell viability counter screen (AID 1224844; calls by dose curve; further: nearly all actives have a fitted effect of over 50% in size)
Summary of the method: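 HRE-bla ME-180 cells in medium with 0.5% dialyzed FBS were preincubated 5 hrs at 37C, exposed to compounds for 17 hrs, then viability was read as CellTiter-Glo luminescence after 30 min at room temperature, in the reporter wells.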

[7] = qHTS assay to identify small molecule agonists of H2AX (AID 1224845; active means well fitted activation curve with a large enough effect in the signal ratio in the repeat runs, not every such curve was filed as active; the % refers to the signal ratio)
Summary of the method: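 Wild-type CHO-K1 cells, plated overnight, exposed 3hr at 37C to 15 concentrations (0.76% DMSO final). Lysed, then HTRF anti-pH2AX (S139) cryptate and anti-H2AX-d2 antibodies, 24 hr room temperature; 665/620 nm emission read.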

[8] = qHTS assay to identify small molecule agonists of the hypoxia (HIF-1) signaling pathway (AID 1224846; active means well fitted activation curve with a large enough effect in the signal ratio in the repeat runs, not every such curve was filed as active; the % refers to the signal ratio)
Summary of the method: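 HRE-bla ME-180 cells (beta-lactamase reporter under hypoxia response element) were plated at 2,000 cells/well in medium with 0.5% dialyzed FBS, rested 5 hrs, then given compounds in DMSO for 17 hrs at 37C, 5% CO2. Reporter induction was read with CCF4-AM FRET substrate.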

[9] = qHTS assay to identify small molecule agonists of H2AX - cell viability counter screen (AID 1224847; calls by dose curve; further: top concentration of the series differs between compounds; nearly all actives have a fitted effect of over 30% in size)
Summary of the method: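 Cells plated first: CHO-K1, 1000 per well in 10% FBS medium, incubated overnight at 37C. Then 15-point compound titration added (final DMSO 0.76%) for 3 hr. Finally CellTiter-Glo added and luminescence read.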

[10] = A CellTox Green Cytotoxicity Assay to monitor cytotoxicity in HEK293 cells - 0 hour (AID 1224869); further: nearly all actives have a fitted effect of over 50% in size
Summary of the method: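 HEK293 cells premixed with CellTox Green dye were seeded at 600 cells/well and left 5 h at 37 C/5% CO2 before pin transfer of 23 nL compound in DMSO. Fluorescence from dye bound to dead-cell DNA was read during 40 h treatment.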

[11] = qHTS RealTime-Glo MT Cell Viability Assay in HepG2 cells - 40 hour (AID 1224870); further: nearly all actives have a fitted effect of over 50% in size
Summary of the method: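 HepG2 cells (600/well) mixed with RealTime-Glo MT reagent, settled 5 h at 37 C/5% CO2 before compound addition. Nonlytic NanoLuc luminescence from viable-cell prosubstrate reduction read repeatedly during 40 h treatment at 37 C.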

[12] = molecular target: Nuclear receptor subfamily 1 group I member 3 (Homo sapiens) (UniProt Q14994); test: qHTS assay to identify small molecule antagonists of the constitutive androstane receptor (CAR) signaling pathway (AID 1224838); further: nearly all actives have a fitted effect of over 40% in size
Chain of Nuclear receptor subfamily 1 group I member 3 (Homo sapiens) (Q14994 whole entry, looked up): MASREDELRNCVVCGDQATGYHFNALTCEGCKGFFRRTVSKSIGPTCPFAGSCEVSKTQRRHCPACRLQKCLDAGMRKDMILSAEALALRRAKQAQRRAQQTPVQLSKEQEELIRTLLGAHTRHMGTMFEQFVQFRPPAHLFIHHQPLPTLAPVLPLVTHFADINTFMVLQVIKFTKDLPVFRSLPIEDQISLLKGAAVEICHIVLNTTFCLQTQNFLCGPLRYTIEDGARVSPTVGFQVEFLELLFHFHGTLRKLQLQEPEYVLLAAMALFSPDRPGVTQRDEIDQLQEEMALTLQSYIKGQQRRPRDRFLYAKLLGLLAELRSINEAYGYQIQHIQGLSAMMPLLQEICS
Summary of the method: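 HepG2 cells stably co-transfected with hCAR and a CYP2B6-2.2kb luciferase reporter were seeded 4 h before compound addition at 15 concentrations. Cells were stimulated with 50 nM CITCO (final) for 24 h at 37 C; luciferase luminescence was then read.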

[13] = molecular target: Nuclear receptor subfamily 1 group I member 3 (Homo sapiens) (UniProt Q14994); test: qHTS assay to identify small molecule agonists of the constitutive androstane receptor (CAR) signaling pathway (AID 1224839); further: nearly all actives have a fitted effect of over 15% in size; further: potency means the concentration at half of the fitted maximal effect;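 on activation: HepG2 cells stably carrying human CAR and a CYP2B6 luciferase reporter; series mostly up to about 92 µM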
Summary of the method: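 HepG2-CYP2B6-hCAR cells, 2500/well, 4 h pre-incubation; compounds 15 conc.; PK11195 0.75 uM final; 24 h, 37 C/5% CO2; ONE-Glo luciferase read.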

[14] = molecular target: Thyrotropin receptor (Homo sapiens) (UniProt P16473); test: qHTS assay to identify small molecule agonists of the thyroid stimulating hormone receptor (TSHR) signaling pathway (AID 1224843; calls by dose curve; further: nearly all actives have a fitted effect of over 45% in size)
Chain of Thyrotropin receptor (Homo sapiens) (P16473 whole entry, looked up): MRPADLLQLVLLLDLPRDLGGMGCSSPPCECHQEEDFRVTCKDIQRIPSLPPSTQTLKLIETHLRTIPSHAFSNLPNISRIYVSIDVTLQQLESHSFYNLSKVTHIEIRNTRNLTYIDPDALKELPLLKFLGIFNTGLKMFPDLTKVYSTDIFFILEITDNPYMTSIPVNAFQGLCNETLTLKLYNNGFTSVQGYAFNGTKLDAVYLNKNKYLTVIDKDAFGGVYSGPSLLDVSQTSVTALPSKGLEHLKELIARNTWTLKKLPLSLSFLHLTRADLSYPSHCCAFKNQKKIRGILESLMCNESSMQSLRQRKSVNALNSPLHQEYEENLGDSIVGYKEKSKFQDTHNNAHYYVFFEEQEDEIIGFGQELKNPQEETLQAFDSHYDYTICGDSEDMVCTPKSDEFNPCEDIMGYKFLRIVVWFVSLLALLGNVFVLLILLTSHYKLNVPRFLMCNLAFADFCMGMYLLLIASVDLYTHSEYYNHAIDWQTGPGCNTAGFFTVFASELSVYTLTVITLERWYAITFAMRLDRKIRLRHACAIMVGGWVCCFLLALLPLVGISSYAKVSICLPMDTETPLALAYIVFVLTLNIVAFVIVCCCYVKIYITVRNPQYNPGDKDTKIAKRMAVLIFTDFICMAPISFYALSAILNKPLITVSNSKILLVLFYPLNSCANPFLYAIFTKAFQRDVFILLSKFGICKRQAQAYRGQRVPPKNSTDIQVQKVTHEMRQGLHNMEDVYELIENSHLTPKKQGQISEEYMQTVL
Summary of the method: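 Steps: seed 800 TSHR-HEK293 cells per well; add test compound and hold 30 min at ambient temperature; dispense cAMP-d2 then anti-cAMP cryptate; incubate 1 h at ambient; measure fluorescence intensity.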

[15] = qHTS RealTime-Glo MT Cell Viability Assay in HepG2 cells - 24 hour (AID 1224867); further: nearly all actives have a fitted effect of over 50% in size
Summary of the method: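 HepG2 cells (600/well) were dispensed with RealTime-Glo reagents, incubated 5 h at 37 °C, then treated with compounds in DMSO for up to 40 h. Nonlytic NanoLuc luminescence reflecting viable cells was read at each stated time point.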

[16] = qHTS RealTime-Glo MT Cell Viability Assay in HEK293 cells - 32 hour (AID 1224868)
Summary of the method: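 HEK293 cells seeded with NanoLuc/prosubstrate reagent, rested 5 h at 37 C, then dosed and kept at 37 C up to 40 h. Nonlytic real-time luminescence from viable cells read at 0, 8, 16, 24, 32 and 40 h.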

[17] = qHTS assay to identify small molecule antagonists of the estrogen related receptor signaling pathway with the pleiotropic PPARgamma coactivator (PGC) from Tox21 10K library (AID 1224841; call rule not given here)
Summary of the method: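 PGC/ERR reporter cells were seeded at 2,000 cells/well and held 6 hours at 37 C/5% CO2 before pin-tool addition of compounds in DMSO. After 18 hours at 37 C, One-Glo was added and luminescence read after 30 minutes at room temperature.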

[18] = qHTS assay to identify small molecule agonists of the estrogen related receptor signaling pathway with the pleiotropic PPARgamma coactivator (PGC) from Tox21 10K library (AID 1224842); further: nearly all actives have a fitted effect of over 15% in size
Summary of the method: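 PGC/ERR reporter cell line, 2,000 cells per well, incubated 6 h at 37 C before 23 nL compound in DMSO was added. After 18 h at 37 C, One-Glo luminescence read following 30 min at room temperature.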

[19] = qHTS assay to identify small molecule antagonists of the estrogen related receptor (ERR) signaling pathway from Tox21 library (AID 1224848); further: nearly all actives have a fitted effect of over 50% in size
Summary of the method: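 Luminescent reporter read-out (ONE-Glo) from NTP's ERR cell line after 18 h treatment at 37 C with DMSO-dissolved Tox21 compounds; cells pre-plated 6 h beforehand at 2,000 per well.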

[20] = qHTS assay to identify small molecule agonists of the estrogen related receptor (ERR) signaling pathway from Tox21 library (AID 1224849; calls by dose curve; further: nearly all actives have a fitted effect of over 15% in size)
Summary of the method: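 ERR reporter cell line (NTP) seeded, rested 6 h at 37 C/5% CO2, then pinned with Tox21 compounds in DMSO. After 18 h at 37 C, ONE-Glo luciferase luminescence was read following 30 min at room temperature.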
On the % scale 0 is the no-effect control and ±100 the full control effect.

CC[N+](CC)(CC(=O)Nc1c(C)cccc1C)Cc1ccccc1 (tested in a mixture with another compound)
inactive: Potency [1] | Potency [2] | outcome [3] | outcome [4] | outcome [5] | Potency [6] | Potency [7] | outcome [8] | outcome [9] | outcome [10] | Potency [11]

CN1C(C)(C)CC(O)CC1(C)C
inactive: Potency [1] | outcome [3] | outcome [4] | Potency [12] | Potency [13] | outcome [5] | Potency [14] | Potency [6] | Potency [7] | outcome [8] | outcome [9] | outcome [15] | Potency [16] | outcome [10]

CN1CC(=O)N/C1=N/C(=O)Nc1cccc(Cl)c1
inactive: Potency [1] | outcome [3] | outcome [4] | Potency [12] | outcome [5] | Potency [14] | Potency [6] | Potency [7] | outcome [8] | outcome [15] | Potency [16] | outcome [10] | Potency [11]
active: Potency [13] 33.5 µM

CCCCCCCCCCOc1cc2c(=O)c(C(=O)OCC)c[nH]c2cc1OCC
inactive: viability change, negative = cytotoxic [1] 3.47% [at 8.39 µM] | viability change, negative = cytotoxic [3] 4.44% [at 8.39 µM] | activity change, negative = cytotoxicity [4] 5.07% [at 8.39 µM] | activity, negative = inhibition [12] 5.74% [at 8.39 µM] | activation [13] -0.235% [at 8.39 µM] | viability change, negative = cytotoxic [5] 9.28% [at 8.39 µM] | activation [14] -0.126% [at 8.39 µM] | activity change, negative = cytotoxicity [6] 1.84% [at 6.97 µM] | activation [8] 0.236% [at 7.01 µM] | activity change, negative = cytotoxicity [9] 1.5% [at 14 µM] | activity change, negative = cytotoxicity [15] 3.75% [at 6.97 µM] | activity change, negative = cytotoxic [16] 6.41% [at 6.97 µM] | cytotoxicity [10] -0.138% [at 6.97 µM] | activity change, negative = cytotoxic [11] 0.617% [at 6.97 µM]

CC/C=C\CCOC(C)OCC (stereo unspecified)
inactive: Potency [1] | outcome [3] | outcome [4] | Potency [12] | Potency [13] | outcome [5] | Potency [14] | Potency [6] | Potency [7] | outcome [8] | outcome [9] | outcome [10] | Potency [11]

CC(C)(C)C(=O)Oc1ccc(S(=O)(=O)Nc2ccccc2C(=O)NCC(=O)O)cc1
inactive: Potency [1] | outcome [3] | outcome [4] | Potency [12] | Potency [13] | outcome [5] | Potency [6] | Potency [7] | outcome [8] | outcome [9] | outcome [15] | Potency [16] | outcome [10]

CCCCCCC#CC(=O)OC
inactive: Potency [1] | outcome [3] | outcome [4] | Potency [12] | Potency [13] | outcome [5] | Potency [17] | Potency [18] | Potency [6] | Potency [7] | outcome [8] | outcome [9] | Potency [19] | outcome [20] | outcome [15] | Potency [16] | outcome [10]

Cc1ccc(-c2ccccc2C#N)cc1
inactive: Potency [1] | outcome [3] | outcome [4] | Potency [12] | Potency [13] | outcome [5] | Potency [6] | Potency [7] | outcome [8] | outcome [9] | outcome [15] | Potency [16] | outcome [10] | Potency [11]

CCCCCCCC1CCCC1=O (stereo unspecified)
inactive: Potency [1] | Potency [2] | outcome [3] | outcome [4] | outcome [5] | Potency [6] | Potency [7] | outcome [8] | outcome [15] | Potency [16] | outcome [10] | Potency [11]

CO[C@@]1(NC(=O)C(C(=O)O)c2ccc(O)cc2)C(=O)N2C(C(=O)O)=C(CSc3nnnn3C)CO[C@@H]21 (stereo partly specified)
inactive: Potency [1] | outcome [3] | outcome [4] | Potency [12] | Potency [13] | outcome [5] | Potency [17] | Potency [18] | Potency [14] | Potency [6] | Potency [7] | outcome [9] | Potency [19] | outcome [20] | outcome [15] | Potency [16] | outcome [10] | Potency [11]

Cc1ncc([C@@H](CCCCCCc2ccc3c(n2)NCCC3)CC(=O)O)cn1
inactive: Potency [2] | outcome [3] | Potency [6] | Potency [7] | outcome [8] | outcome [9] | outcome [15] | Potency [16] | outcome [10]
active: Potency [1] 0.109 µM

CCCCCCC1CCC(=O)O1 (stereo unspecified)
inactive: Potency [1] | outcome [3] | outcome [4] | Potency [12] | Potency [13] | outcome [5] | Potency [17] | Potency [18] | Potency [14] | Potency [6] | Potency [7] | outcome [8] | outcome [9] | Potency [19] | outcome [20] | outcome [15] | Potency [16] | outcome [10] | Potency [11]

CCC(=O)OCc1ccccc1
inactive: Potency [1] | Potency [2] | outcome [3] | outcome [4] | outcome [5] | Potency [6] | Potency [7] | outcome [8] | outcome [15] | Potency [16] | outcome [10] | Potency [11]

C=CCCCCCCCCC(=O)OCC
inactive: Potency [1] | outcome [3] | outcome [4] | Potency [12] | Potency [13] | outcome [5] | Potency [17] | Potency [18] | Potency [14] | Potency [6] | Potency [7] | outcome [8] | outcome [9] | Potency [19] | outcome [20] | outcome [10] | Potency [11]

CC(C)NNC(=O)c1ccncc1
inactive: Potency [1] | Potency [2] | outcome [3] | outcome [4] | outcome [5] | Potency [6] | Potency [7] | outcome [9] | Potency [16] | outcome [10] | Potency [11]

CCOC(=O)C1=NOC(c2ccccc2)(c2ccccc2)C1
inactive: Potency [1] | outcome [3] | outcome [4] | outcome [5] | Potency [6] | outcome [8] | outcome [9] | outcome [15] | Potency [16] | outcome [10] | Potency [11]
active: Potency [2] 71 µM
